WT yeast gro inh: growth inhibition of WT strain, primary screen, mitochondrial fusion inhibitor project, WT and mutant strains, chemical genetic; 190,000 tested, 2.1% active; mitochondrial fusion phenotypic screen; inhibition, % at 10 µM; in the data active = inhibition above about 58%; tested in S. cerevisiae
Lmaj promast: Leishmania major promastigote growth inhibition, primary screen | Leishmania major promastigotes, resazurin fluorescence viability | 200,000 tested, 9% active | AID 1063, 2008 | inhibition, % at 10 µM; in the data active = inhibition above about 50%;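 also: promastigotes grown with compound for 44 hours at 28 °C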
CHOP inhibitor: inhibitors of CHOP promoter induction, primary screen, cell-based, unfolded protein response, luciferase reporter; CHO-K1 CHOP-promoter luciferase, tunicamycin-induced, 15-18 h; 220,000 tested, 3.8% active; AID 2732, 2010; inhibition, % at 10 µM;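 active = compounds that reduced the stress-induced luciferase reporter signal by more than about 70% of percent inhibition, limit read from the data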;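 also: 0% = tunicamycin plus vehicle and 100% = wells without tunicamycin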
RAM network inh: inhibitors of the yeast RAM network, primary screen, dse1pr::URA3 reporter, 5-FOA selection | 190,000 tested, 1.8% active | S. cerevisiae dse1pr::URA3 reporter, 5-FOA growth OD615, 2 d; analog-sensitive cbk1-as2 kinase mutant strain | AID 868, 2007 | inhibition, % at 50 µM;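 active = inhibition above a set limit, 3 SD over mean compound inhibition, cut at about 8.4% in these data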;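 also: 0% = DMSO-only wells with no growth and 100% = 10 µM 1-NA-PP1 full growth; inhibition rescues growth on 5-FOA so higher OD means more RAM inhibition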
* marks the source's active call; other numbers are inactive results; / = no result shown. Hits are enriched below; roughly 13% of the tested compounds scored in any of these assays.

SMILES	WT yeast gro inh	Lmaj promast	CHOP inhibitor	RAM network inh
CCCCCc1cc(=O)oc2c(C(CCN3CCCC(C)C3)c3ccc(OC)cc3)c(OC)cc(OC)c12 (stereo not given)	/	/	71.3*	/
Cc1[nH]n(C(C)(C)C)c(=O)c1Sc1ccc(Cl)cc1	60.7*	25.1	8.4	0.5
CC(C)c1ccccc1NC(=O)COC(=O)c1ccc(Cl)c(S(=O)(=O)N2CCCCCC2)c1	-23.3	59.8*	24.0	4.5
O=C(c1ccc(CSc2ccccc2)cc1)N1CCN(c2ccccc2)CC1	70.1*	5.7	-8.0	7.1
Cc1c(/C=N/NC(=O)c2ccc(Br)o2)cnn1C	/	/	-14.8	/
Cc1nn(CC(=O)OCC(=O)NC(C)c2ccccc2)c(C)c1[N+](=O)[O-] (stereo not given)	-3.7	-4.0	9.5	-0.7
CC1(C)CC(CC(=O)Nc2ccc([N+](=O)[O-])cc2)C(=O)O1 (stereo not given)	-1.4	4.7	12.2	0.9
Oc1c(C(c2ccccn2)N2CCCCC2)cc(Cl)c2cccnc12 (stereo not given)	7.2	74.4*	-7.5	2.2
Cc1ccc(NC(=O)c2cc(N(C)C)ccc2[P+](=O)O)cc1	-3.6	-0.2	90.8*	0.6
CNC(=S)N=Nc1c(O)[nH]c2ccc(C(C)C)cc12	-11.7	4.6	92.8*	2.4
N#C/C(=C\C=C\c1ccccc1)C(=O)Nc1ccccc1	18.2	49.2	73.4*	2.3
CCOc1cc(/C=N/n2cnnc2)ccc1OS(=O)(=O)c1ccccc1	-1.3	68.8*	7.9	-0.1
Cc1ccccc1NC(=S)N(C)Cc1cn(C)c2ccccc12	4.8	63.1*	-2.6	1.8
CC1CC2(CCCCC2)Nc2c1ccc1ccccc21 (stereo not given)	8.0	34.5	62.5	9.4*
CN(C)c1ccc(/C=N/NC(=O)CCCO)cc1	-8.8	-1.1	-17.6	2.2
COc1ccc(C(=O)NC(=S)N2CCOCC2)cc1OC	-9.9	-4.6	2.8	1.1
Clc1ccc(Cn2cnc3ccccc32)cc1	11.3	17.0	12.7	1.9
O=C(NNc1ccccc1)C(CCO)C(=O)NNc1ccccc1	26.9	75.5*	2.4	0.1
Cc1cc(Cl)ccc1OC(C)C(=O)N1CCCN(C(=O)C(C)Oc2ccc(Cl)cc2C)CC1 (stereo not given)	59.6*	99.5*	58.4	4.5
O=C(c1cc2nc(-c3ccco3)cc(C(F)(F)F)n2n1)N1CCCCCC1	3.2	3.7	-3.4	2.5
CCOC(=O)c1ccc(-c2ccc(C3Nc4ccccc4C(=O)N3O)o2)cc1 (stereo not given)	-1.8	98.5*	52.1	-0.5
CCN1C(=O)/C(=C2/C(=O)N3c4c(cc(OC(C)=O)cc42)C(C)=CC3(C)C)SC1=S	11.8	78.5*	13.4	8.7*
Cc1ccc(C(=O)CSc2nnc(-c3ccc4[nH]c(C)c(C)c4c3)o2)cc1C	-15.4	7.5	73.7*	5.4
Cc1ccccc1-n1c(SCC(=O)c2c(N)n(C)c(=O)n(C)c2=O)nnc1-c1cccnc1	-12.3	-6.2	11.4	4.1
Cc1cc(C)nc(N2CCC(C(=O)NC3CCCc4ccccc43)CC2)n1 (stereo not given)	-18.4	-2.0	73.4*	2.7
SMILES	WT yeast gro inh	Lmaj promast	CHOP inhibitor	RAM network inh
C#CCOC(=O)CCCNc1ccc([N+](=O)[O-])cc1[N+](=O)[O-]	-8.7	-2.9	40.5	1.6
CC(C)(C)c1ccc(OCCNC(=S)NC(=O)c2cccnc2)cc1	49.6	53.0*	55.2	2.7
CS(=O)(=O)NCC(c1cccnc1)N1CCN(c2ccc(F)cc2)CC1 (stereo not given)	11.1	44.7	-17.1	-0.6
Brc1ccccc1CN1CCC(N2CCCCC2)CC1	-4.0	100.4*	-17.4	2.0
COc1ccc(OC2C(=O)N(Cc3ccc4c(c3)OCO4)C2c2sccc2C)cc1 (stereo not given)	0.4	92.0*	6.7	7.8
COc1cc(CNC2CCCC2)cc(Cl)c1OCc1ccccc1Cl	19.5	100.2*	73.7*	-0.1
COc1ccc(C)cc1S(=O)(=O)N1CCN(c2cccc(C(F)(F)F)c2)CC1	30.2	27.5	31.5	11.3*
COc1ccc(C(=O)Oc2cccc(Nc3ncnc4ccccc34)c2)cc1OC	9.7	2.2	67.8	3.0
Cc1ccc(C)n1-c1nccc(-c2ccco2)n1	-21.4	-4.5	42.2	0.4
O=C1/C(=C/c2ccncc2)CCc2ccccc21	/	/	8.2	/
COc1ccc(CCN(CC(=O)NC2CCCC2)C(=O)Cn2nnc(-c3ccc(C)o3)n2)cc1OC	-15.5	-4.6	-1.8	1.4
CCC(CC)c1nnc(NC(=O)[C@@H](NC(=O)c2cccc(C)c2)C(C)C)s1	3.0	-1.2	37.6	2.5
CCc1nnc(NC(=O)C2CCC(CNc3c(N4CCC(C)CC4)c(=O)c3=O)CC2)s1 (stereo not given)	/	/	-6.9	/
O=C(OCC(=O)N1CCc2ccccc2C1)c1cccc([N+](=O)[O-])c1	19.1	-6.2	4.3	0.1
O=C1OC(/C=C/c2ccccc2)=NC/1=C\c1cccnc1	-7.0	-3.7	67.8	1.3
O=C(Nc1nc(-c2cccc([N+](=O)[O-])c2)cs1)c1cccc([N+](=O)[O-])c1C(=O)O	3.0	-5.3	14.4	1.6
CN(Cc1ccccc1F)c1nc(-c2cccs2)nc2ccccc12	44.9	79.2*	42.1	1.2
CC(NC(=O)C(=O)N/N=C\c1ccc([N+](=O)[O-])cc1)c1ccccc1 (stereo not given)	-10.4	-3.3	84.2*	2.8
CN(C)C(=O)CSc1nnc(Cc2ccc([N+](=O)[O-])cc2)o1	0.6	-0.6	-3.2	-0.9
S=C(NCCCn1ccnc1)Nc1ccc(Cl)cc1Cl	-0.4	18.1	6.2	2.5
C[C@@H](C(=O)N1CCNCC1)n1cc(CCCN=C(N)N)nn1	-3.4	-0.4	11.9	1.3
C=CCn1c(=O)/c(=C/c2ccc(Cl)cc2)s/c1=C(/C#N)c1nnc2n1CCCCC2	18.9	94.1*	29.2	0.2
COc1cccc(-c2nnc(SCC(=O)Nc3cc(C)on3)o2)c1	15.1	-3.8	-19.7	0.5
CSc1nnc(Cn2c(=O)sc3ccccc32)n1C	-6.6	34.6	11.4	0.5
C=C(C)C1CC=C(CN2CCC(O)CC2)CC1 (stereo not given)	-14.9	92.8*	-7.3	-0.4
SMILES	WT yeast gro inh	Lmaj promast	CHOP inhibitor	RAM network inh
Cc1cccc(C2(c3cccc(C)c3)OC(=O)c3ccccc32)c1	-8.3	-2.0	8.8	9.0*
COc1ccc(-c2cc(C(F)(F)F)n3nc(C(=O)N4CCCCC4)cc3n2)cc1	9.2	23.5	57.8	1.2
Cc1ccc([N+](=O)[O-])c(OCCN2CCC(Cc3ccccc3)CC2)c1	-9.0	94.0*	15.1	0.0
Cc1ccc(C)c(NC(=O)C(Sc2ncnc3ccccc23)c2ccccc2)c1 (stereo not given)	-0.5	73.0*	33.1	1.4
CN(C)c1ccc(/C=N/NC(=O)CN2CCN(c3ccc(F)cc3)CC2)cc1	-13.7	-6.9	82.0*	0.4
CCCC(=O)OCC(=O)c1[nH]c(C)c(C(C)=O)c1C	2.0	-1.3	1.4	0.6
O=C(N/N=C/c1ccccc1)c1ccc(OCc2ccccc2)cc1	10.5	-1.1	-13.4	3.9
COc1ccc(C(=O)COC(=O)c2cc(S(=O)(=O)NCc3ccccc3)ccc2O)cc1	6.8	-1.4	13.7	9.1*

Screens from PubChem.
